From the supplement of paper PMC10849652
Of roughly 7,900 targets only a part is listed; those with a hit were picked by preference. About 0.6% of all pairs of compound and target were hits.

Assays:
Test in all cases: log2 fold change, soluble protein after heating vs DMSO (PISA); higher = thermal stabilisation; K562 cells, 10 uM, 30 min; active = over 0.2 and 3.5 SD of the protein, either way, in both replicates (recomputed)
[1] = compound: CC1=C(C=C(C=C1)NC(=O)C2=CC(=CC=C2)C(C)(C)C#N)NC3=CC4=C(C=C3)N=CN(C4=O)C
Method in brief: (§1)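 Quantification of soluble protein used TMTpro 16plex LC-MS/MS, with channel sums equalised. Samples were the supernatant after 21,000xg for 90 min of pooled aliquots from K562 cells (2×10^6 cells/mL) treated with 10 μM compound for 30 min, heated for 3 min over 48°C-58°C, and extracted in PBS with 0.5% NP-40 at 4°C. Values, from duplicates, describe thermal stability against control samples on a log2 fold-change scale.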

[2] = compound: CC1=C(C=C(C=C1)NC(=O)C2=CC(=CC=C2)N(C)C)NC(=O)C3=CC=C(C=C3)O
Method in brief: as §1

[3] = compound: CC1=CC=C(C=C1)SC2=C3C=C(SC3=CN=C2)C(=O)N
Method in brief: as §1

[4] = compound: CC1=NC(=CC=C1)C2=C(N=C(N2)C(C)(C)C)C3=CC4=NC=CN=C4C=C3
Method in brief: as §1

[5] = compound: CCCCN(Cc1ccc(C(=O)NO)cc1)C(=O)Nc1ccccc1 [Nexturastat A]
Method in brief: as §1

[6] = compound: CCCS(=O)(=O)Nc1ccc(F)c(C(=O)c2c[nH]c3ncc(-c4ccc(Cl)cc4)cc23)c1F [vemurafenib]
Method in brief: as §1

[7] = compound: CCCS(=O)(=O)Nc1ccc(F)c(C(=O)c2c[nH]c3ncc(Cl)cc23)c1F
Method in brief: as §1

[8] = compound: CCCc1cc(C)[nH]c(=O)c1CNC(=O)c1cc(-c2ccnc(N3CCN(C)CC3)c2)cc2c1cnn2C(C)C
Method in brief: as §1

[9] = compound: CCN(CC)Cc1ccc2cc(COC(=O)Nc3ccc(C(=O)NO)cc3)ccc2c1 [givinostat]
Method in brief: as §1

[10] = compound: CCN(CCCOc1ccc2c(Nc3cc(CC(=O)Nc4cccc(F)c4)[nH]n3)ncnc2c1)CCOP(=O)(O)O [barasertib]
Method in brief: as §1

[11] = compound: CC[C@@H]1C(=O)N(C)c2cnc(Nc3ccc(C(=O)NC4CCN(C)CC4)cc3OC)nc2N1C1CCCC1
Method in brief: as §1

[12] = compound: CC[C@@H]1C(=O)N(C)c2cnc(Nc3ccc(C(=O)N[C@H]4CC[C@H](N5CCN(CC6CC6)CC5)CC4)cc3OC)nc2N1C(C)C [volasertib]
Method in brief: as §1

[13] = compound: CC[C@H](C)N1C=C(C2=C(C=C(C=C21)C3=CN=C(C=C3)N4CCNCC4)C(=O)NCC5=C(C=C(NC5=O)C)C)C
Method in brief: as §1

[14] = compound: CC[C@H](C)[C@@H](C(=O)N[C@@H]([C@@H](C)O)C(=O)N[C@@H](CC(C)C)C(=O)[C@]1(CO1)C)NC(=O)[C@H]([C@@H](C)CC)N(C)C(=O)C [epoxomicin]
Method in brief: as §1

[15] = compound: CCn1c(C(=O)N(C2CC2)C2CC2)cc2c3c(ncn3C)c(Nc3cc(C)n(C)n3)nc21
Method in brief: as §1

[16] = compound: CCn1cc(-c2ccnc3[nH]c(-c4cccc(CN(C)C)c4)cc23)c(-c2ccc(NC(=O)N(C)C)cc2)n1
Method in brief: as §1

[17] = compound: CN(C)CC(=O)Nc1ccc2[nH]c(=O)c3ccccc3c2c1
Method in brief: as §1

[18] = compound: CN(CCOC1=CC=C(C=C1)C[C@H]2C(=O)NC(=O)S2)C3=CC=CC=N3 (racemic) [rosiglitazone]
Method in brief: as §1

[19] = compound: CN1C2=C(C3=C1C(=O)N(N=C3)CC4=CC(=CC=C4)N)SC(=C2)S(=O)C
Method in brief: as §1

[20] = compound: CN1CCC(CNc2ccc3ncc(-c4cccc(OC(F)(F)F)c4)n3n2)CC1
Method in brief: as §1

Measured: log2 fold change

ILF3 isoform 7 (UniProt Q12906)
UniProt Q12906, sequence (Q12906 whole entry, looked up): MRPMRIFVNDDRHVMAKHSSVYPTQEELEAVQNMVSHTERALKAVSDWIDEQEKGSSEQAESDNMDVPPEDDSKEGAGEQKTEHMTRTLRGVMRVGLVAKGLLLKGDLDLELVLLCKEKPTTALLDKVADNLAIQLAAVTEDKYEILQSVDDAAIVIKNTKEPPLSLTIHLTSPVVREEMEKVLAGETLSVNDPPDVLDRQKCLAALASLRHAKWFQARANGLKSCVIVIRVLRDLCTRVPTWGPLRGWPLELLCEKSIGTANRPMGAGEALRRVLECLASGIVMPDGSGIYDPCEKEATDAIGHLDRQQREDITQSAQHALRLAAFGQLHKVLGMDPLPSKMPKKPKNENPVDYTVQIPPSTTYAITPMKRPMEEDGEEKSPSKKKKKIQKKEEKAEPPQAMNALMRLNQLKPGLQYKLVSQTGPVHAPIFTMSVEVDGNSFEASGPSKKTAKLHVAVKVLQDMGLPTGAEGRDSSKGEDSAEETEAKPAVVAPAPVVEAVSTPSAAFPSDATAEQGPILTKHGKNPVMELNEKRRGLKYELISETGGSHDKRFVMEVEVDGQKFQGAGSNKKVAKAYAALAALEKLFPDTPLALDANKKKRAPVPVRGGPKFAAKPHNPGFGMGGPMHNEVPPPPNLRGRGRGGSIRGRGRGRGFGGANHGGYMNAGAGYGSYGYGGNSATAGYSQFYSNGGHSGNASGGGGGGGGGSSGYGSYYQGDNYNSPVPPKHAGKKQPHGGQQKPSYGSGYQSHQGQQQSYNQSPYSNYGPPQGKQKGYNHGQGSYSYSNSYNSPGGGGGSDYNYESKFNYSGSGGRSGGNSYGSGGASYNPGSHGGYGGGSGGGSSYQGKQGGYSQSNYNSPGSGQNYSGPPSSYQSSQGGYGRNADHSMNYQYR
inactive: [1] 0.028 | [2] -0.068 | [3] -0.087 | [4] -0.036 | [5] 0.146 | [6] -0.036 | [7] -0.1 | [8] 0.102 | [9] -0.017 | [10] -0.125 | [11] 0.348 | [12] 0.356 | [13] -0.021 | [14] -0.185 | [15] -0.02 | [16] 0.135 | [17] -0.101 | [18] -0.095 | [19] 0.146 | [20] 0.231

MFN1 (UniProt Q8IWA4)
inactive: [1] -0.007 | [2] 0.035 | [3] 0.039 | [4] -0.04 | [5] -0.032 | [6] -0.061 | [7] -0.021 | [8] -0.19 | [9] 0.053 | [10] 0.016 | [11] -0.099 | [12] -0.136 | [13] -0.056 | [14] 0.079 | [15] 0.015 | [16] -0.024 | [17] -0.025 | [18] 0.32 | [19] -0.045
active: [20] -0.295

MAPKAPK2 (UniProt P49137)
UniProt P49137, sequence (P49137 whole entry, looked up): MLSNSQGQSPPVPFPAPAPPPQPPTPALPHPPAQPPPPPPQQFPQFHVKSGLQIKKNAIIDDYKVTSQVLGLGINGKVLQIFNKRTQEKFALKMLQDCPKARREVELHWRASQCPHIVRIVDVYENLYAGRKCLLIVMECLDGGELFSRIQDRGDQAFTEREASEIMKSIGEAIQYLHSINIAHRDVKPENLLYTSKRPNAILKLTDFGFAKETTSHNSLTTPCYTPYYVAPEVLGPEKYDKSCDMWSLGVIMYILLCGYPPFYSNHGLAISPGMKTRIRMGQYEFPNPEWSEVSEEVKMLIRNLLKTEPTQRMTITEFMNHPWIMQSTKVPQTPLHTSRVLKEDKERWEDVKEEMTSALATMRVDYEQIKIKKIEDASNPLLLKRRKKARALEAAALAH
inactive: [1] 0.077 | [2] 0.082 | [3] -0.008 | [4] 0.019 | [5] -0.047 | [6] 0.074 | [7] 0.045 | [8] 0.038 | [9] 0.026 | [10] -0.001 | [11] -0.058 | [12] -0.059 | [13] 0.026 | [14] 0.049 | [15] 0.022 | [16] -0.002 | [17] 0.032 | [18] 0.023 | [19] -0.007 | [20] -0.018

IKZF1 (UniProt Q13422)
UniProt Q13422, sequence (Q13422 whole entry, looked up): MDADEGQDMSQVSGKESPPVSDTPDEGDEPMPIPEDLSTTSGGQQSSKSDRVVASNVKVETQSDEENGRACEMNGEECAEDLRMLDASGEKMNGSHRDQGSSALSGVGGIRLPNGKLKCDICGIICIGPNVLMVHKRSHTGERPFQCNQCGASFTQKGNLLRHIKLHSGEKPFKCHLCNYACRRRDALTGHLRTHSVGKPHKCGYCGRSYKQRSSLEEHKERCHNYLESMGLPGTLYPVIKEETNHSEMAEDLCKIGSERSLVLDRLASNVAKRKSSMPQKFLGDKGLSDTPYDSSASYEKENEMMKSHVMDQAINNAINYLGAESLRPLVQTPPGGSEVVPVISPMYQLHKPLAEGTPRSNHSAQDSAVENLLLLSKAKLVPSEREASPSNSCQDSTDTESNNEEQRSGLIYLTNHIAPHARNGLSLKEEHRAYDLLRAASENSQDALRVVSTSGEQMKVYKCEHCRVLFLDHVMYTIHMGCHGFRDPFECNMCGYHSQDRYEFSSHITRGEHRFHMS
inactive: [1] 0.144 | [2] 0.036 | [3] -0.007 | [4] 0.041 | [5] -0.006 | [6] 0.044 | [7] 0.034 | [8] 0.177 | [9] -0.018 | [10] -0.052 | [11] 0.079 | [12] -0.067 | [13] 0.053 | [14] -0.052 | [15] 0.018 | [16] -0.048 | [17] 0.024 | [18] 0.008 | [19] 0.051 | [20] -0.239

LEO1 (UniProt Q8WVC0)
active: [12] -0.402
inactive: [1] -0.086 | [2] -0.113 | [3] 0 | [4] -0.075 | [5] 0.109 | [6] -0.025 | [7] 0.033 | [8] 0.029 | [9] 0.118 | [10] 0.032 | [11] -0.021 | [13] -0.013 | [14] -0.001 | [15] -0.007 | [16] -0.051 | [17] 0.121 | [18] 0.006 | [19] -0.033 | [20] -0.048

LEMD2 (UniProt Q8NC56)
inactive: [1] -0.068 | [2] -0.02 | [3] 0.038 | [4] 0.051 | [5] -0.002 | [6] -0.001 | [7] 0.045 | [8] 0.002 | [9] -0.022 | [10] 0.017 | [11] -0.212 | [13] 0.034 | [14] -0.002 | [15] -0.02 | [16] 0.028 | [17] 0.091 | [18] 0.023 | [19] -0.006
active: [12] -0.422 | [20] -0.338

KEL (UniProt P23276)
inactive: [1] -0.004 | [2] -0.061 | [3] 0.117 | [4] 0.01 | [5] 0.117 | [6] -0.009 | [7] -0.015 | [8] -0.014 | [9] -0.056 | [10] -0.029 | [11] 0.195 | [12] -0.085 | [13] -0.085 | [14] 0.063 | [15] 0.033 | [16] -0.013 | [17] -0.007 | [18] 0.024 | [19] 0.018 | [20] 0.088

KSR1 (UniProt Q8IVT5)
UniProt Q8IVT5, sequence (Q8IVT5 whole entry, looked up): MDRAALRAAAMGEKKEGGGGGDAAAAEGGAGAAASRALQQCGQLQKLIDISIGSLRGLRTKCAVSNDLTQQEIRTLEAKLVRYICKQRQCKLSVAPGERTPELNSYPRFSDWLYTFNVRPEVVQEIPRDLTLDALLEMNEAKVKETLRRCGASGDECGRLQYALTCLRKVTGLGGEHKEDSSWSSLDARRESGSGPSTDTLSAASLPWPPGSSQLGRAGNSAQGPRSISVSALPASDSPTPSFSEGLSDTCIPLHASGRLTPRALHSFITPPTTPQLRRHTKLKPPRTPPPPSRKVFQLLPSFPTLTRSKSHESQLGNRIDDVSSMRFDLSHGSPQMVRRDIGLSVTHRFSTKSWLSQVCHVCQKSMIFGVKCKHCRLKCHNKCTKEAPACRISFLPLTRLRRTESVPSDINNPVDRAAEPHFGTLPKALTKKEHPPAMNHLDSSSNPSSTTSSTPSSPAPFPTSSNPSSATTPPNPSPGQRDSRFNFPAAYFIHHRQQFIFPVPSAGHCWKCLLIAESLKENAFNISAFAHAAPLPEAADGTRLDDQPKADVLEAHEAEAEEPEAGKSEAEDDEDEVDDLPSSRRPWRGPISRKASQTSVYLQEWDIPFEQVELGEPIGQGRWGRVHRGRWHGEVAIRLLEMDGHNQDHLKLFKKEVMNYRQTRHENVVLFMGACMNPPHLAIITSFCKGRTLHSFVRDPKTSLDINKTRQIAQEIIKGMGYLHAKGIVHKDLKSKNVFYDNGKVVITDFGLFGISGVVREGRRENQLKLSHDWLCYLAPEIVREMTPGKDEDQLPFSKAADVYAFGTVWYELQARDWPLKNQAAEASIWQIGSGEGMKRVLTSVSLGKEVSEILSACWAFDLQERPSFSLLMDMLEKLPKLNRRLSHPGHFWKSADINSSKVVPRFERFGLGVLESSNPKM
inactive: [1] 0.231 | [2] -0.007 | [3] 0.112 | [4] -0.028 | [5] 0.001 | [6] 0.046 | [7] 0.218 | [8] -0.132 | [9] 0.106 | [10] 0.013 | [11] -0.11 | [12] -0.182 | [13] 0.179 | [14] 0.047 | [15] 0.002 | [16] 0.178 | [17] 0.009 | [18] 0.058 | [19] -0.05
active: [20] -0.878

IPO7 (UniProt O95373)
UniProt O95373, sequence (O95373 whole entry, looked up): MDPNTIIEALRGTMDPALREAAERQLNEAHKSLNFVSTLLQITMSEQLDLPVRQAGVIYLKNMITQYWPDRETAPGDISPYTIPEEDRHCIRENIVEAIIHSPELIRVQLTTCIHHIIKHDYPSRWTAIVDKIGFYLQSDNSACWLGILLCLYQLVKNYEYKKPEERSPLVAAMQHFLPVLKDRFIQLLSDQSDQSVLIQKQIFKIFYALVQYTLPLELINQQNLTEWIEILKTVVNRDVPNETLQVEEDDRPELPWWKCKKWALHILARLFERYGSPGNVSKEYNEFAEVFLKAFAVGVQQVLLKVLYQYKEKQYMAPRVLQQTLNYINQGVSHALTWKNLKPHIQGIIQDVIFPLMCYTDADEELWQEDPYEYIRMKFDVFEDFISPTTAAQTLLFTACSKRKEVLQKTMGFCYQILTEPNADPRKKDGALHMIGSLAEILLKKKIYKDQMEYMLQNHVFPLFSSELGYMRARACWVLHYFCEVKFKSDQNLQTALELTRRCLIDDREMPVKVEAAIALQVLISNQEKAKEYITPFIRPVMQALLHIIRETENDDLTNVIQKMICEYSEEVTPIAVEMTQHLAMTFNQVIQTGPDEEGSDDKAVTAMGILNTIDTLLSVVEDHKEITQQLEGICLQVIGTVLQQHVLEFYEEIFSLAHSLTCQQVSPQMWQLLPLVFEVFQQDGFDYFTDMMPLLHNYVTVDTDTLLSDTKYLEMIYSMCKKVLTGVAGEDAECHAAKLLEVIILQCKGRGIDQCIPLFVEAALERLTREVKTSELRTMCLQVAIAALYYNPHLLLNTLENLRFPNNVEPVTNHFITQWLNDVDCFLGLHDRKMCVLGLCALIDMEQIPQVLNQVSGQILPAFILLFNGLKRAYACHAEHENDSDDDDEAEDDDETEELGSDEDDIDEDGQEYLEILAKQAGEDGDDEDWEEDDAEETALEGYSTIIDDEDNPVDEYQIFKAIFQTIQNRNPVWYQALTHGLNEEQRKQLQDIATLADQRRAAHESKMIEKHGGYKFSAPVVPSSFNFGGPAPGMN
inactive: [1] 0.004 | [2] -0.007 | [3] 0.035 | [4] 0.035 | [5] 0.009 | [6] 0.025 | [7] 0.081 | [8] -0.007 | [9] 0.009 | [10] 0.047 | [13] 0.067 | [14] -0.007 | [15] 0.008 | [16] -0.038 | [17] 0.051 | [18] 0.067 | [19] -0.011
active: [11] -0.248 | [12] -0.542 | [20] -0.248

MFGE8 (UniProt Q08431)
inactive: [1] 0.034 | [2] -0.027 | [3] -0.122 | [4] -0.061 | [5] 0.161 | [6] -0.028 | [7] -0.124 | [8] 0.019 | [9] -0.004 | [10] -0.057 | [11] 0.061 | [12] 0.362 | [13] -0.007 | [14] -0.003 | [15] 0.063 | [16] -0.057 | [17] -0.103 | [18] -0.092 | [19] 0.114 | [20] 0.098

MAP2K7 isoform 4 (UniProt O14733)
UniProt O14733, sequence (O14733 whole entry, looked up): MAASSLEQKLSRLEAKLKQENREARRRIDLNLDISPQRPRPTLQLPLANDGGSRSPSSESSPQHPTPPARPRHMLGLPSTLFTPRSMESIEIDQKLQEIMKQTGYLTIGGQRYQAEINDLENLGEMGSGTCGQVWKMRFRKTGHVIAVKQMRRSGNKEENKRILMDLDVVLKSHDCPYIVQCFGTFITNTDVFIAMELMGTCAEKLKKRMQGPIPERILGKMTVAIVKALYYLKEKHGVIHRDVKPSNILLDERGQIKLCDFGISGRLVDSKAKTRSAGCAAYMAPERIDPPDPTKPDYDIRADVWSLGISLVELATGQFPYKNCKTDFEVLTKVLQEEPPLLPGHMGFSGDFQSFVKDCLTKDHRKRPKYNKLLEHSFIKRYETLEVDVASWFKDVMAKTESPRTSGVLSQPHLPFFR
inactive: [1] -0.068 | [2] 0.003 | [3] -0.008 | [4] 0.009 | [5] -0.031 | [6] -0.01 | [7] 0.009 | [8] -0.026 | [9] -0.019 | [10] 0.016 | [11] -0.026 | [12] -0.005 | [13] 0.022 | [14] 0.07 | [15] 0.017 | [16] -0.086 | [17] -0.017 | [18] 0.033 | [19] -0.065 | [20] -0.15

ILVBL (UniProt A1L0T0)
inactive: [1] -0.021 | [2] -0.052 | [3] 0.005 | [4] -0.051 | [5] 0.007 | [6] 0.037 | [7] 0.049 | [8] 0.004 | [9] -0.002 | [10] 0.021 | [11] 0.049 | [12] 0.069 | [13] -0.034 | [14] 0.069 | [15] 0.006 | [16] 0.042 | [17] 0.036 | [18] -0.044 | [19] -0.068 | [20] 0.019

MAGOHB (UniProt Q96A72)
UniProt Q96A72, sequence (Q96A72 whole entry, looked up): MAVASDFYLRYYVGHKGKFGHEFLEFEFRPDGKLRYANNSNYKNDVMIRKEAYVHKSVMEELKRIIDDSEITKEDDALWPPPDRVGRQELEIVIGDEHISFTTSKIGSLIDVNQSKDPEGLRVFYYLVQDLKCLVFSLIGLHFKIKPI
inactive: [1] -0.002 | [2] -0.062 | [3] 0.008 | [4] 0.067 | [5] -0.026 | [6] 0.037 | [7] 0.04 | [8] -0.069 | [9] 0.003 | [10] 0.007 | [11] -0.046 | [12] -0.096 | [13] 0.014 | [14] 0.007 | [15] -0.041 | [16] 0.003 | [17] 0.013 | [18] 0.017 | [19] -0.039 | [20] 0.023

METTL18 (UniProt O95568)
inactive: [1] -0.026 | [2] 0.018 | [3] -0.032 | [4] 0.028 | [5] -0.164 | [6] 0.014 | [7] 0.05 | [8] -0.042 | [9] -0.245 | [10] 0.012 | [11] 0.02 | [12] -0.159 | [13] 0.032 | [14] -0.058 | [15] 0.08 | [16] 0 | [17] 0.006 | [18] 0.062 | [19] 0.005 | [20] 0.015

IK (UniProt Q13123)
inactive: [1] 0.032 | [2] 0.039 | [3] -0.035 | [4] -0.026 | [5] 0.093 | [6] 0.086 | [7] -0.002 | [8] 0.036 | [9] 0.021 | [10] 0.047 | [11] -0.136 | [13] 0.02 | [14] 0.125 | [15] -0.053 | [16] 0.069 | [17] -0.034 | [18] 0.02 | [19] 0.145 | [20] -0.035
active: [12] -0.366

LUC7L (UniProt Q9NQ29)
UniProt Q9NQ29, sequence (Q9NQ29 whole entry, looked up): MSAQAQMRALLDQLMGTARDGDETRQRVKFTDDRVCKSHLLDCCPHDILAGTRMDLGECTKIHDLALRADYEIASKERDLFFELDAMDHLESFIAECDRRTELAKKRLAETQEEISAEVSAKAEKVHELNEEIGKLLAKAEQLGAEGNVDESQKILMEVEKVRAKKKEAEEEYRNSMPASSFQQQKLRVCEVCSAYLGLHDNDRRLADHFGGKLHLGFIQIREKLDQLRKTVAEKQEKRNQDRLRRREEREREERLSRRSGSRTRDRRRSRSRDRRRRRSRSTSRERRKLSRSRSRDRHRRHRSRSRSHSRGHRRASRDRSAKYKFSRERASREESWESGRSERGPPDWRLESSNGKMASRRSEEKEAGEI
inactive: [1] 0.028 | [2] 0.003 | [3] -0.022 | [4] -0.021 | [5] 0.054 | [6] -0.007 | [7] -0.004 | [8] 0.027 | [9] -0.034 | [10] -0.01 | [11] 0.006 | [12] -0.005 | [13] 0.005 | [14] -0.052 | [15] 0.048 | [16] 0.01 | [17] -0.043 | [18] -0.003 | [19] 0.108 | [20] 0.052
